Laboratory results taken from PubChem BioAssay AID588475 (Sanford-Burnham Center for Chemical Genomics, 2011).
The campaign covered roughly 350,000 compounds. About 2,100 (0.6%) were called active. This is one part of a sample in which actives are shown more often than they occur. Unmarked numbers belong to inactive results.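 The calls were made as follows: active = inhibition of the ligand-induced calcium signal above about 50% at the single tested concentration (limit read from the data); inactive = the rest.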

Assay: antagonists of CRF-BP/CRF-R2 complex, primary screen, cell-based, HEK293, calcium dye fluorescence, uHTS (AID 588475)
Conditions: CRF-induced calcium fluorescence, at 11.8 µM, hits give high values

| SMILES | inhibition |
| --- | --- |
| NC(N)=N/N=C/c1ccc(OCc2ccc(Cl)cc2Cl)cc1 | -68.7% |
| O=C(Cc1cccs1)N(CC1CCCO1)C1(C(=O)NC2CCCCC2)CCCCC1 (centres undefined) | -14.9% |
| CC1(C)CC(=O)C(N=Nc2c(F)cccc2F)=C(O)C1 | 14.8% |
| Cc1ccc(NS(=O)(=O)c2ccc(C(C)C)cc2)cc1S(=O)(=O)N1CCOCC1 | -10.7% |
| O=C(CCS(=O)(=O)c1ccc(Br)cc1)NCCc1ccc(Cl)cc1 | -3.71% |
| COc1ccc(S(=O)(=O)N2CCOCC2)cc1NC(=O)CSc1cc(C)ccc1C | 1.57% |
| CN(C(=O)c1cccc(NC(=O)Cc2ccc([N+](=O)[O-])cc2)c1)C1CCC1 | 10.4% |
| CCCN1C2=C(C(=O)CCC2)C(c2ccc(O)c(Br)c2)C2=C1CCCC2=O | -18.3% |
| Nc1nc(SCC(=O)Nc2cc(C(F)(F)F)ccc2Cl)[nH]c(=O)c1NC(=O)c1ccco1 | 0.81% |
| CCOC(=O)N1CCC(NC(=O)C(NS(=O)(=O)c2ccc3c(c2)CCN3C(=O)CC)C(C)C)CC1 (centres undefined) | -2.51% |
| CCCNS(=O)(=O)c1ccc(CCC(=O)N2CCCC2)cc1 | 0.99% |
| COc1cccc(CNC(=O)CCC2CCCN(C(=O)c3ccoc3C)C2)c1 (centres undefined) | -2.45% |
| CCS(=O)(=O)C1=NSC2=NC(=O)/C(=C\c3ccc(OS(=O)(=O)c4ccccc4)cc3)C(=N)N21 | 0.32% |
| O=C(CSC1=Nc2ccccc2C2=NC(c3ccccc3)C(=O)N12)NCC1CCCO1 (centres undefined) | 10.2% |
| NC(=O)CSC1=Nc2ccccc2C2=NC(CCC(=O)NCc3ccc(F)cc3)C(=O)N12 (centres undefined) | 15.6% |
| COc1ccc([N+](=O)[O-])cc1N(CC(O)Cn1nnc2ccccc21)S(=O)(=O)c1ccc(C)cc1 (centres undefined) | 67.3% (active) |
| CN(C)CCCO/N=C(\c1ccccc1)c1ccncc1 | 1.7% |
| COCc1cc(=O)[nH]c(SC)n1 | 9.17% |
| O=C(CCC(=O)OCC(F)(F)C(F)F)NCc1ccccc1 | 108% (active) |
| COCC(C)n1c(SCC(=O)NC2CCCCC2C)nc2ccccc2c1=O (centres undefined) | 6.09% |

| SMILES | inhibition |
| --- | --- |
| Cc1nonc1C1CCCN1Cc1nc(-c2ccc(F)cc2F)oc1C (centres undefined) | 17.3% |
| COc1cccc(NC(=O)Nc2ccc(F)cc2)c1 | -2.92% |
| O=C(c1[nH]ncc1-c1ccc(Cl)cc1)C1CO1 (centres undefined) | 98.5% (active) |
| O=C(N[C@H]1C/C=C\C(c2ccc(F)cc2)N(Cc2ccccc2)C(=O)C1)OCC1c2ccccc2-c2ccccc21 (some centres undefined) | -13.4% |
| O=C(CCN1C(=O)c2ccccc2C1=O)Nc1cccc(F)c1 | -0.74% |
| Cc1nc(C)c(C(=O)N(c2ccc(C)c(C)c2)C(C(=O)NCc2ccco2)c2ccccc2)s1 (centres undefined) | -3.65% |
| Cc1cc(C(=O)OC(C)C(=O)NC2CCCCC2C)c(C)o1 (centres undefined) | -2.53% |
| CCCCCCCCCCCC(=O)O | 16.1% |
| O=C1c2cccc3cccc(c23)C(=O)N1c1cccc(O)c1 | 4.66% |
| COc1cc(NC(=O)c2ccccc2NS(=O)(=O)c2ccc(Cl)s2)cc(OC)c1 | 90.5% (active) |
| Cc1ccc(CNC(=O)CCNC(=O)Cn2ccc3ccccc3c2=O)cc1 | 87.1% (active) |
| Cc1ccc(S(=O)(=O)c2c[nH]c3ccc(C)cc3c2=O)cc1 | -6.79% |
| COC(=O)c1ccc(NC(=O)c2ccccc2NS(=O)(=O)c2ccccc2)cc1 | 61% (active) |
| CCOC(=O)c1cc2occc2n1CC(=O)NC1CCC(C)CC1 (centres undefined) | 4.37% |
| COc1cccc(C(=O)N2CCCC(CCC(=O)NCc3ccc(F)c(F)c3)C2)c1 (centres undefined) | 50.4% (active) |
| O=C1CCCCC1C(=O)c1ccccc1 (centres undefined) | 52.8% (active) |
| C=CCNC(=S)N/N=C/c1ccc(OCc2ccccc2)cc1 | 95.3% (active) |
| COc1cccc(-n2c(SCC(=O)NC3CCS(=O)(=O)C3)nc3ccccc3c2=O)c1 (centres undefined) | 3.38% |
| Cc1nc(N)c(Br)c(C)c1Br | -2.67% |
| CCCCn1c(N)c(N(CC(C)C)C(=O)c2cccc(S(=O)(=O)N3CCN(C(C)=O)CC3)c2)c(=O)[nH]c1=O | 8.7% |

| SMILES | inhibition |
| --- | --- |
| COCc1[nH]nc2c1C(C1C=CCCC1)C(C#N)=C(N)O2 (centres undefined) | -8.71% |
| CCc1cc(=O)oc2c(C)c(OCC(=O)N3CC[C@@]4(O)CCCC[C@H]4C3)ccc12 | -9.77% |
| CC(=O)n1cc([C@H]2C=C(C(=O)N3CCOCC3)O[C@@H](OCc3ccc(CO)cc3)C2)c2ccccc21 | -5.43% |
| COCCNC(=O)c1ccc(-n2c(SCc3cccnc3)nc3ccccc3c2=O)cc1 | -8.33% |
| Cc1ccc(C(=O)Nc2ccccc2C(=O)NC2CCCCC2)cc1S(=O)(=O)N1CCOCC1 | 72.2% (active) |
| Cc1ccc(-n2cc3ccc([N+](=O)[O-])cc3n2)cc1 | -2.01% |
| O=C(CCCn1c(=O)c2sccc2n(CC(=O)NCC2CCCO2)c1=O)NCc1ccco1 (centres undefined) | -17.3% |
| CCOc1ccc(NC(=O)Nc2cc(C)on2)cc1 | -27.8% |
| O=C(Nc1cccn(Cc2c(Cl)cccc2Cl)c1=O)c1ccc(Cl)cc1 | -7% |
| COc1cc(C)nc(N2CCCC(C(=O)NCC(C)C)C2)n1 (centres undefined) | -9.18% |
| COc1ccc(CCN2C(=O)C(C)=C(C)C2=O)cc1OC | -6.13% |
| Cc1c(C(=O)OCC(=O)N(CCC#N)c2ccccc2)oc2c1ccc1ccccc12 | -18.4% |
| O=C(Nc1ccc(S(=O)(=O)N2CCOCC2)cc1)c1ccc2ncsc2c1 | 1.25% |
| O=C(c1nnc(-c2ccc(Cl)cc2)o1)C1CCCC1 | 1.38% |
| C/C(=N\Nc1ccccc1)c1cccs1 | -0.14% |
| N#CCc1c[nH]c2ccc([N+](=O)[O-])cc12 | 2.31% |
| COc1ccc([N+](=O)[O-])cc1N(CC(O)CN(CC(C)C)CC(C)C)S(=O)(=O)c1ccc(C)cc1 (centres undefined) | -23.4% |
| CCN(CC)CCN(C(=O)c1cc(Cl)sc1Cl)c1nc2cc3c(cc2s1)OCO3 | -22.2% |
| CCc1ccc(S(=O)(=O)NCC(O)COc2ccc(OC)cc2)cc1 (centres undefined) | -4.68% |
